Data: ChEMBL document CHEMBL1201862, “PubChem BioAssay data set” (2004)
About 2,100 (0.53%) of roughly 400,000 compounds were called active. Another 14% or so got no clear call; they are omitted. How the calls were made is not given here. Many of the other results were omitted from the sample, so actives are more common in it than they were.

Target: Ataxin-2 (Homo sapiens) (UniProt Q99700)
Assay: qHTS for Inhibitors of ATXN expression.
Format: functional

Sequence of Ataxin-2 (Homo sapiens) (Q99700 whole entry): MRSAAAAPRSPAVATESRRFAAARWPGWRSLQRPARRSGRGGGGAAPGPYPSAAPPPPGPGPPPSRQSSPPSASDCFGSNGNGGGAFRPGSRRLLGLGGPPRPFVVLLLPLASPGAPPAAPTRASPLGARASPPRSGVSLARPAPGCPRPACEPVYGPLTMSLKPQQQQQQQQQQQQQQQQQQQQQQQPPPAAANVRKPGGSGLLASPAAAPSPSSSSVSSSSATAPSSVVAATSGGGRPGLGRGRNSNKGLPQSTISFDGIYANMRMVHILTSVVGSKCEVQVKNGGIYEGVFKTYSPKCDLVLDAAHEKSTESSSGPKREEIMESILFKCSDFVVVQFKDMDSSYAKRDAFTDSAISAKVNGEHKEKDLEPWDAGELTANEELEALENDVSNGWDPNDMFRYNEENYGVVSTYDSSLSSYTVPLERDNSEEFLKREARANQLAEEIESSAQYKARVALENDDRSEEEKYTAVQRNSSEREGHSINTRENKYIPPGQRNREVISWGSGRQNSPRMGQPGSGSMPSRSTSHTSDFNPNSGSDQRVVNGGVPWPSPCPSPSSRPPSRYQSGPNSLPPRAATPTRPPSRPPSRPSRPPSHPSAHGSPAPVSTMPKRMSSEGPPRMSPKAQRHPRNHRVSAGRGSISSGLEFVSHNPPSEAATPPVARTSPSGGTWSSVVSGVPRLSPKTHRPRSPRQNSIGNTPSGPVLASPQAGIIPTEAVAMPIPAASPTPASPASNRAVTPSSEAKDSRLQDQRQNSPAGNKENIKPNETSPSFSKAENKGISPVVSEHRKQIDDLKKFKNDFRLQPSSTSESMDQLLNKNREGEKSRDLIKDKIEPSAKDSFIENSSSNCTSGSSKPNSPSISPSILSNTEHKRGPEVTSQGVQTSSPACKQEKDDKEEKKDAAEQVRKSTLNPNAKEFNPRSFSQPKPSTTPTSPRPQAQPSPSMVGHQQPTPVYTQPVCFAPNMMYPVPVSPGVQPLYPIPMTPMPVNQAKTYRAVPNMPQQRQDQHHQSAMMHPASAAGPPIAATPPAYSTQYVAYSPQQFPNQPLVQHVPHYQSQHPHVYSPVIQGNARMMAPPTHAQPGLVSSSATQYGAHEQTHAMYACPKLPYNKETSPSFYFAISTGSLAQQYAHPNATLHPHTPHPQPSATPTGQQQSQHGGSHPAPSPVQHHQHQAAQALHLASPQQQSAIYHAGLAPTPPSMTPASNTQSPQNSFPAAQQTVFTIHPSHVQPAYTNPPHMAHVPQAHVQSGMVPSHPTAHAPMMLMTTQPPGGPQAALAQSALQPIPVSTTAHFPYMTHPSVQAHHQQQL

Compound	Potency
COc1ccc(Nc2cc(C)c3cc(NC(=O)Cc4c(F)cccc4Cl)ccc3n2)cc1	inactive
Cc1cc(C)cc(NC(=O)Nc2ccccc2N2CCCCC2)c1	inactive
COC(=O)c1c(N=C(S)NNC(=O)c2ccc(Cl)s2)sc(C(=O)N(C)C)c1C	39.8 µM (active)
Cc1c(C(=O)c2no[n+]([O-])c2C(=O)c2cnn(C)c2C)cnn1C	39.8 µM (active)
Cc1cccc(NC2=NC(=O)/C(=C/c3cccnc3)S2)c1	inactive
CC(=O)Nc1ccc(NC(=O)COC(=O)c2ccccn2)cc1	inactive
CCN(CC)CCNC(=O)c1cc2cc(Br)ccc2s1	inactive
Cc1ccc2nc(-c3ccccc3)c(Cc3cccc(F)c3)n2c1	31.6 µM (active)
CCOc1ccc(C(C)NC(=O)c2cccs2)cc1OCC (stereo not drawn)	inactive
CCOc1ccc2nc(N3C(=O)CNC3=S)sc2c1	39.8 µM (active)
Oc1nc2ccccc2nc1-c1nnnn1Cc1ccccc1	inactive
CCCCn1/c(=N\C(=O)c2ccco2)c(C(=O)OCC)cc2c(=O)n3cccc(C)c3nc21	inactive
O=C1c2ccccc2-c2ccc(C(=O)N3CCCCC3)cc21	inactive
COc1ccccc1N1CCN(c2nc(CNC(=O)C3CC34CCCC4)nc3ccccc23)CC1 (stereo not drawn)	35.5 µM (active)
C=CCc1c(O)c(CC)cc2c(C)cc(=O)oc12	inactive
CCOC(=O)C1CCCN(CC(=O)Nc2nc(-c3ccccc3)cs2)C1 (stereo not drawn)	inactive
Cc1ccc(OCCn2cnc3ccccc3c2=O)c([N+](=O)[O-])c1	inactive
O=C(Cn1ncc(Cl)c(Cl)c1=O)N1CCc2ccccc21	7.52 µM (active)
CCCCCCSc1cc(-c2nc3cnccn3c2NCCCC)ccc1OC	inactive
Cc1c(Cc2ccccc2)c(=O)oc2cc(OC(=O)c3ccccc3)ccc12	inactive
COc1cccc(-n2c(C)cc(/C=C3/C(=N)N4C(=NC3=O)SN=C4S(C)(=O)=O)c2C)c1	inactive
Cc1cccn2c(=O)c3cc(C(N)=S)c(=N)n(CCCOC(C)C)c3nc12	inactive
Cc1sc2ncn(CC(=O)NCCCC(=O)N3CCN(Cc4ccc5c(c4)OCO5)CC3)c(=O)c2c1C	inactive
Cc1cccc(-n2nc(C)c3c2N=C2CCCC(O)=C2C3c2ccccn2)c1 (stereo not drawn)	inactive
O=C(CN1C(=O)/C(=C/c2ccccc2F)Oc2ccccc21)N1CCN(c2ccccn2)CC1	inactive

Compound	Potency
COc1ccc([N+](=O)[O-])c(OC)c1C(=O)NC(=O)Nc1c(F)cc(F)cc1F	inactive
Cc1cc2nn(-c3ccc(Cl)cc3)nc2cc1N	inactive
CCc1nnc(NS(=O)(=O)c2ccc(Nc3ccc([N+](=O)[O-])c4nonc34)cc2)s1	17.8 µM (active)
O=C1OCCN1C(=O)[C@H]1[C@H](c2ccccc2)C(c2ccc(F)cc2)=NN1c1ccccc1	inactive
Oc1ccccc1C1SC(c2ccccc2O)SC(c2ccccc2O)S1 (stereo not drawn)	20 µM (active)
OC(c1cccc(Cl)c1)c1nc(-c2ccc(C(F)(F)F)cc2)c[nH]1 (stereo not drawn)	39.8 µM (active)
CNC(=O)/C(C#N)=C/c1ccc(-c2ccc(Cl)cc2)o1	inactive
CCc1cccc(NC(=O)C2CCN(c3ncnc4sc(C)c(C)c34)CC2)c1	33.6 µM (active)
COCCCNC(=S)N/N=C/c1ccc2c(c1)OCO2	inactive
CC(C)N1CCC(N2CCN(Cc3cccc4nonc34)CC2CCO)CC1 (stereo not drawn)	inactive
O=c1c(Cl)c(Cl)cnn1Cc1ccc(F)cc1	39.8 µM (active)
Cc1cccc(-n2nnc(C(=O)N3CCc4ccccc4C3)c2N)c1	inactive
COc1ccc(C2CC(c3ccc(F)cc3)n3nc(NC(=O)c4ccco4)nc3N2)cc1 (stereo not drawn)	inactive
Cc1ccc(C)c(CSc2cn(CCNC(=O)c3cccs3)c3ccccc23)c1	31.6 µM (active)
CC(=O)NNC(=O)c1sc(=S)n2c1[nH]c(=O)c1sccc12	inactive
Cn1ncc2c(ON=C(N)c3ccc(C(C)(C)C)cc3)ncnc21	39.8 µM (active)
O=C(CCC(=O)N/N=C/c1cc(Cl)cc(Cl)c1O)NCc1ccccc1	inactive
O=S(=O)(NCCc1cccs1)c1ccc(Br)cc1	inactive
COc1ccc(C2=CC(c3ccc(F)cc3)n3nnnc3N2)cc1 (stereo not drawn)	inactive
N=c1n(Cc2ccccc2)c2ccccc2n1CC(O)COc1ccc(Cl)cc1Cl (stereo not drawn)	37.7 µM (active)
C=CCOc1c(Br)cc(C2C3=C(CCCC3=O)N(C)C3=C2C(=O)CCC3)cc1OCC	inactive
NS(=O)(=O)c1ccc(N2N=C(c3ccc(Br)cc3)CC2c2ccc(F)cc2)cc1 (stereo not drawn)	inactive
Cc1ccc(NCC(=O)Nc2ccc(Br)cc2)cc1C	inactive
NC(=O)c1cc2ccc(O)cc2o/c1=N\c1ccccc1	inactive
Cc1cc(C)cc(CC2CC(=O)N(c3cc(C)ccc3C)C2=O)c1 (stereo not drawn)	inactive

Compound	Potency
CN(C)c1ccc(NC2=C(Cl)C(=O)c3ccccc3C2=O)cc1	25.1 µM (active)
COCCCn1c(C(=O)N2CCOCC2)cc2c(=O)n3ccccc3nc21	inactive
O=C(N/N=C1/C(=O)c2cccc3cccc1c23)c1ccc(Cl)cc1	35.5 µM (active)
O=C(O)C(=O)/C(=C\c1cccc(Cl)c1)c1ccc2ccccc2n1	inactive
CCOC(=O)c1sc2nc(C)cc(-c3ccccc3)c2c1N	inactive
Sc1nnc(-c2ccccc2)n1/N=C/c1cccc(Cl)c1	inactive
Cc1ccc(-n2nc3c(N4CCCC(C(=O)NCCc5ccccc5)C4)nnc(C)c3c2C)cc1 (stereo not drawn)	20 µM (active)
CN1C/C(=C/c2ccccc2[N+](=O)[O-])C(=O)/C(=C\c2ccccc2[N+](=O)[O-])C1	2.99 µM (active)
O=C(COc1ccc(Br)cc1)N1CCc2ccccc21	inactive
CCOc1ccc(C(=O)NCC(c2ccc(Cl)cc2)N2CCCCC2)cc1 (stereo not drawn)	14.1 µM (active)
COC(=O)c1ccc(COc2ccc(C(C)(C)C)cc2)o1	inactive
CCOC(=O)c1c(CSC(=N)N)n(C)c2cc(Br)c(OC(C)=O)cc12	35.5 µM (active)
CC(=O)Nc1scc(C)c1-c1nc2ccccc2s1	inactive
N#Cc1c(N)n(-c2ccccc2)c(=O)c2cc([N+](=O)[O-])ccc12	inactive
COc1cccc(-c2nn(-c3ccccc3)cc2CN(C)Cc2c(C)nc3ccccn23)c1	39.8 µM (active)
CCOc1ccc(NCc2cccn2-c2nnc(N3CCC(C(=O)NCCCN4CCCCC4CC)CC3)s2)cc1 (stereo not drawn)	22.4 µM (active)
CCn1c(SCC(=O)Nc2cc(C)on2)nc2sc3c(c2c1=O)CCCC3	10 µM (active)
FC(F)(F)c1cc(CO[C@@H]2CCCN[C@@H]2c2ccccc2)cc(C(F)(F)F)c1	35.5 µM (active)
COc1cccc(CNC(=O)CCS(=O)(=O)c2ccccc2Cl)c1	inactive
CCc1nc2ccc(C(=O)Nc3cc(-c4ccccc4)ccc3OC)cn2c1N(CC)CCN(C)C	39.8 µM (active)
CCOC(=O)C1=C(C)OC(N)=C(C#N)C1c1cccs1 (stereo not drawn)	inactive
N#Cc1c(-c2cccc(Br)c2)cc(-c2ccco2)nc1O	inactive
Cc1ccc2nc3nc(NCC4CCCO4)c(C(=O)NC4CCCC4)cc3c(=O)n2c1 (stereo not drawn)	inactive
Nc1nnnn1/N=C/c1ccccc1O	inactive
Cc1cc(-c2onc3ccc(Cl)cc23)ccc1O	inactive

Compound	Potency
CC(=O)Nc1nn(C)c2nc3ccc(C)cc3cc12	inactive
COc1ccc(-c2cc3ccc(O)cc3oc2=O)cc1	inactive
Cc1ccc(C(=O)c2no[n+]([O-])c2C(=O)c2ccc(C)cc2)cc1	31.6 µM (active)
C=CCNC(=O)c1cc2c(=O)n3ccccc3nc2s1	inactive
O=C(O)/C=C/c1cn(-c2ccccc2)nc1-c1cccs1	inactive
N#CC1=C(N)N2C(=C(C#N)C1c1cccc(Br)c1)Nc1ccccc12 (stereo not drawn)	inactive
Oc1ccc(NCc2ccc(OCc3ccccc3Cl)cc2)cc1	22.4 µM (active)
CCOC(=O)C1(C)C(=O)CC2c3nc4ccccc4cc3CN2C1=O (stereo not drawn)	inactive
O=C(c1cccc(Cl)c1)N1CCC(N2CCC(C(=O)N3CCCC3)CC2)CC1	8.91 µM (active)
CCc1ccc(-c2cn3nc(C)c(C)nc3n2)cc1	inactive
CCOc1ccc(C2CC(c3c(O)oc4ccccc4c3=O)=NN2c2ccccc2)cc1OC (stereo not drawn)	inactive
N#Cc1c(N)n(Cc2ccccc2)c(=O)c2cc([N+](=O)[O-])ccc12	inactive
CCN1CCN(c2cc(C)c3cc(NC(=O)c4cc(Br)ccc4Cl)ccc3n2)CC1	31.6 µM (active)
CC(=O)c1ccc2cccc3c2c1NC(C)=N3	inactive
Cn1c(=O)n(C)c2cc(NC(=O)CCl)ccc21	28.2 µM (active)
COCC/N=C1/Sc2nc3ccc(C)cc3cc2CN1Cc1cccs1	inactive
COc1ccc(C(=O)N2C(=O)c3ccc(N)cc3C2=O)cc1	inactive
COc1cc(OC)c2c(OC)cccc2n1	inactive
COc1cccc(/C=C2\SC(=S)N(CC(=O)N(C)C3CCS(=O)(=O)C3)C2=O)c1 (stereo not drawn)	35.5 µM (active)
CC1=CC(=O)C(Sc2ccc(C)cc2)=CC1=O	inactive
O=c1c(O)c(-c2cccs2)oc2ccccc12	inactive
Cc1c(N=C2N=C(NC(=O)c3ccc(F)cc3)c3ccccc32)c(=O)n(-c2ccccc2)n1C	inactive
C/C(=N\NC(=O)CC#N)c1cc2ccc(O)cc2oc1=O	inactive
